Bioassay records: PubChem, National Center for Advancing Translational Sciences (NCATS)
NS1 function inh = qHTS Assay for Inhibitors of Influenza NS1 Protein Function; Potency, µM (top dose mostly 46.1 µM), inactives show at the top dose activity, positive = more growth; 270,000 compounds, 0.4% hits; AID 2326, 2010; calls by dose curve; note: potency is the fitted concentration of half-maximal effect; actives are rising curves; nearly all actives have a fitted effect of over 50% in size
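Read-out: OD600 growth recovery of NS1-expressing budding yeast. Cells grown overnight at 30C in -URA glucose medium, washed, resuspended and diluted 1:100 in 2% galactose assay medium, pH 6.0. Same strain lacking NS1 served as positive control.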
Giardia FBPA inh = qHTS Assay for Inhibitors of Fructose-1,6-bisphosphate Aldolase from Giardia Lamblia; A8B2U2; purified Giardia FBPA; Potency, µM (highest dose often 59.6 µM), inactives show at the top dose activity, negative = inhibition, hits mostly inhibitors; 290,000 compounds, 0.71% hits; AID 2451, 2010; note: potency is the fitted concentration of half-maximal effect; % is set by controls: 0 for no effect and ±100 for the full control effect; nearly all actives have a fitted effect of over 55% in size
Target sequence (A8B2U2 whole entry, looked up): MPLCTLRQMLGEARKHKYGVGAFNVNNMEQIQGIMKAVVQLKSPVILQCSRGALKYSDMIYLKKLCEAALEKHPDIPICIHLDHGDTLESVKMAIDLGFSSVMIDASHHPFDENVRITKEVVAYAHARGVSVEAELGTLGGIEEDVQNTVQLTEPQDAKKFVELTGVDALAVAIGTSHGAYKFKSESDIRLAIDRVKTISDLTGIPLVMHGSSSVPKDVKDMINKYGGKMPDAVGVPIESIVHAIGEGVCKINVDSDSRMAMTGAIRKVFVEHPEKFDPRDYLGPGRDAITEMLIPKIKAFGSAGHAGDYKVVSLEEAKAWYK
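Giardia FBPA (40 nM reagent) was preincubated 10 min at RT with compound (up to 57.5 uM final), then substrate plus GAPDH/TPI/NAD/arsenate coupling system with diaphorase/resazurin was added; resorufin fluorescence (525/598 nm) was read after 20 min.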
Shiga toxin inh = A qHTS for Small Molecule Inhibitors of Shiga Toxin | AID 2315, 2010 | Vero cells, Shiga toxin protein synthesis inhibition reporter | inhibition, % at 38.7 µM | 290,000 compounds, 9.2% hits; in the data active = inhibition mostly above about 28%, no sharp cut-off; inactive = mostly below about 43%; note: 0% is about no effect
LmPK inh = qHTS Assay for Inhibitors of Leishmania Mexicana Pyruvate Kinase (LmPK); purified LmPK, Kinase-Glo ATP luminescence, 1 h; Potency, µM (highest dose often 57.5 µM), without a hit: at the highest dose activity change, negative = inhibition, actives largely listed as inhibitors; 290,000 compounds, 0.37% hits; AID 1721, 2009; note: potency is the fitted concentration of half-maximal effect; % is set by controls: 0 for no effect and ±100 for the full control effect
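ATP generated from ADP (0.1 mM) and PEP (0.5 mM) by 0.1 nM LmPK over 1 h at room temperature (pH 7.2 imidazole buffer) was detected by coupled luciferase luminescence. Values were normalized to uninhibited and no-enzyme wells.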
CHX counter = Cycloheximide Counterscreen for Small Molecule Inhibitors of Shiga Toxin; cell reporter, cycloheximide protein synthesis inhibition counterscreen; max response, %; 300,000 compounds, 12% hits; in the data active = max response mostly above about 13%, no sharp cut-off; inactive = mostly below about 14%; note: read at 38.3 µM for the half of the compounds with a filed dose; 0% is about no effect
* marks the source's active call; other numbers are inactive results; ? = inconclusive; / = no result given; + = active, no number. Rows were chosen to be rich in hits. Some 14% of all compounds tested hit in one or more screens of this group. Unless noted, calls come from the whole dose curve; as a rule, active = well fitted curve in the direction sought with a large enough effect; inconclusive = small, poorly fitted or top-dose-only effect, or another doubt; inactive = no such curve, though single readings can be large; an effect the other way counts as inactive or inconclusive.

SMILES	NS1 function inh	Giardia FBPA inh	Shiga toxin inh	LmPK inh	CHX counter
NC(=O)COC(=O)c1ccccc1OCc1ccccc1Cl	/	-1%	-4	-3%	-1
O=c1[nH]c(CSc2nc3ccccc3s2)nc2ccccc12	-3%	-7%	52*	5%	30*
O=C(Nc1ccc(NC(=O)C2CC2)nc1)c1cccnc1	-3%	0%	13	-2%	8
CC(Nc1oc(-c2ccccc2)nc1-c1ccc(C(F)(F)F)cc1)c1ccccc1 (configuration not stated)	/	-3%	/	/	/
Cc1nc2ccccc2c2oc(C(=O)N3CCC(N4CCCCC4)CC3)cc12	-13%	7%	-8	-1%	-4
COc1ccc(Cn2ccnc2SCC(=O)Nc2nnc(C)s2)cc1	2%	?	-16	-2%	-4
CCN(CC)CCCn1c(-c2ccccc2)nc2c(N(CCOC)CCOC)nc(C)nc21	/	1%	/	/	/
CCOC(=O)CC1CCCCN1C(=O)c1cc(COc2cccc3cnccc23)on1 (configuration not stated)	-22%	-13%	-5	1%	9
CCOc1ccc2nc(NC(=O)CCn3cccc3)sc2c1	7%	-2%	86*	7%	29*
CCCCOc1cccc(C(=O)Nc2ccc(NC(=O)c3ccco3)cc2)c1	3%	1%	-18	-2%	-2
COCCCNc1nc(N)c([N+](=O)[O-])c(N2CCCCCC2)n1	-6%	-2%	-2	-4%	6
Cc1ccccc1NC(=O)C1Cc2ccccc2CN1C(=O)OCc1ccccc1 (configuration not stated)	-13%	2%	12	-1%	-3
O=C(N/N=C/c1cccc(Oc2ccccc2)c1)c1cccc(O)c1	0%	0%	58*	2%	35*
COc1cccc(-c2noc(-c3cccs3)n2)c1	-2%	4%	54*	-17%	39*
Cc1ccc(-c2cccc(NC(=O)C3C(C(=O)O)[C@@H]4C=C[C@H]3C4)c2)o1 (some centres not stated)	21%	-4%	33*	0%	18
COc1cccc(-c2nnc(SCc3ccccn3)n2C)c1	5%	0%	75	0%	17*
CC(=O)c1cccc(NC(=O)c2cc(-c3ccc(C)cc3)on2)c1	-4%	3%	+	2%	30*
Brc1ccc(C2=CC(c3ccco3)n3nnnc3N2)cc1 (configuration not stated)	4%	4%	57*	2%	16*
O=C(Nc1ccccc1N1CCOCC1)c1cccc(Oc2ccccc2)c1	7%	-4%	4	3%	-1
CC(C)c1nnc(NC(=O)c2cccs2)s1	-38%	-12%	70*	?	58*
Cn1cc(Br)c(C(=O)N/N=C/c2cc3ccccc3nc2Cl)n1	12%	/	50*	-9%	15*
CCCc1cc(C(=O)Nc2cccnc2)no1	6%	-1%	89*	11µM*	72*
Cc1ccc(NS(=O)(=O)c2ccc3c(c2)CCN3C(=O)CCC(=O)O)cc1Cl	6%	-4%	1	5%	2
FC(F)(F)c1cnc2c(-c3ccccc3)n[nH]c2c1	-3%	-1%	83*	8%	29*
O=C(Nc1ccccc1NC(=O)c1ccco1)c1ccccc1	8%	13%	-7	-2%	-13
SMILES	NS1 function inh	Giardia FBPA inh	Shiga toxin inh	LmPK inh	CHX counter
O=C(Nc1cccc(F)c1)c1cccnc1	-9%	-3%	-8	-2%	-3
CC(C)N(C(=S)NC1CC2CCC1C2)c1ccccc1 (configuration not stated)	/	6%	-15	3%	-2
Cc1ccccc1Cn1nnc(-c2cccc(C(=O)O)c2)n1	-33%	?	124*	-1%	56*
CC(C)(C)NC(=O)NC(=O)COc1ccccc1C#N	2%	-1%	+	-13%	66*
OC1(C(O)(c2ccc(-c3ccccc3)cc2)c2ccc(-c3ccccc3)cc2)CCCCC1	-8%	/	/	/	/
Cc1ccc(OCc2cc(C(=O)N3CCN(c4ccccc4)CC3)no2)cc1C	3%	/	59*	-19%	41*
O=C(NCc1ccc2c(c1)OCO2)c1ccccc1	/	4%	-2	-6%	6
